Measurements published in PubChem BioAssay AID504332 (National Center for Advancing Translational Sciences (NCATS), 2011).
Hit rate of the full screen: of about 350,000 compounds, about 31,000 (8.9%) were called active. Roughly 15% stayed inconclusive and do not appear here. The full list was thinned out, with actives kept by preference. Unmarked numbers belong to inactive results. The call rests on the fitted dose curve; in most records, active means well fitted inhibition curve with a large enough effect; inconclusive means small, poorly fitted or top-dose-only effect; inactive means no such curve, though single readings can be large or run the other way.

target: Histone-lysine N-methyltransferase EHMT2 (Homo sapiens) (UniProt Q96KQ7); assay: qHTS Assay for Inhibitors of Histone Lysine Methyltransferase G9a; details: G9a H3K9 monomethylation, AlphaScreen, 2 h; series mostly up to 59 µM; activity, negative = inhibition: at the top concentration; further: nearly all actives have a fitted effect of over 75% in size
Method in brief: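 Methyltransferase reactions run at room temperature for 2 h (20 nM enzyme, 500 nM biotin-H3K9 peptide, 20 uM SAM) after a 15 min compound preincubation; product detected by AlphaScreen beads and anti-H3K9me1 antibody.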
On the % scale 0 is the no-effect control and ±100 the full control effect; potency means the concentration at half of the fitted maximal effect.

Sequence of Histone-lysine N-methyltransferase EHMT2 (Homo sapiens) (Q96KQ7 913-1193 limits assumed): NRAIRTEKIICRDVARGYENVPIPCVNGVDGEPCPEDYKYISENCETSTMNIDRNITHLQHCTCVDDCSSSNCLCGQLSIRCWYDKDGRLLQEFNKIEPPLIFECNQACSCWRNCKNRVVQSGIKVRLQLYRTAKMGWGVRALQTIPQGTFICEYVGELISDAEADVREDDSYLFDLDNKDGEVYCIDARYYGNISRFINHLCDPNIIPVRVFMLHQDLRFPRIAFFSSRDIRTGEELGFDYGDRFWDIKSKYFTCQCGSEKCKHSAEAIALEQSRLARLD

First: COCCNc1ccc(-c2n[nH]c(=O)c3ccccc23)cc1[N+](=O)[O-]
Second: CN(C)S(=O)(=O)c1ccc(NC(=O)COC(=O)Cn2[nH]c(=O)c3ccccc3c2=O)cc1
The “activity, negative = inhibition” value of the first is lower: -2.77% [at 102 µM] for the first, 0.845% [at 102 µM] for the second.

Compared with `OCCN1CCN(c2nnc(-c3ccccc3)c3ccccc23)CC1`, `O=C(COc1ccccc1)Nc1ccc(C(=O)N2CCCC2)cc1` is higher in “activity, negative = inhibition” value: -2.01% [at 102 µM] for the first, 54.3% [at 102 µM] for the second.

Compared with `COC(=O)CN1C(=O)[C@H]2[C@@H](/C=C/c3ccccc3)N3C(=O)CN(Cc4ccccc4)C(=O)[C@@]3(Cc3ccccc3)[C@H]2C1=O`, `COc1ccccc1CNC(=O)C1CCN(S(=O)(=O)c2ccc3c(c2)CC(C)N3C(=O)C2CC2)CC1` (stereo not drawn) is lower in “activity, negative = inhibition” value: 22.8% [at 102 µM] for the first, 0.85% [at 102 µM] for the second.

First: COc1cccc(/C=C2\C=C(c3ccc(C)cc3)OC2=O)c1OC(C)=O
Second: CC(=O)NC(=S)Nc1ccc(NC(=S)NC(=O)c2ccc([N+](=O)[O-])cc2)cc1
The “activity, negative = inhibition” value of the first is higher: -18.6% [at 102 µM] for the first, -40% [at 102 µM] for the second.

Going from `CCN(CC)CCCNC(=S)N(CCO)Cc1cc2cc3c(cc2[nH]c1=O)OCO3` to `CCNC(=S)N(CCN(CC)CC)Cc1cc2cc3c(cc2[nH]c1=O)OCO3`, the “activity, negative = inhibition” value rises from -0.221% [at 102 µM] to 3.61% [at 102 µM].

Going from `NC(=S)N/N=C/c1ccc([N+](=O)[O-])cc1` to `CCC(=O)Nc1nnc(S(=O)(=O)N(CC(C)C)c2ccccc2)s1`, the “activity, negative = inhibition” value rises from 1.02% [at 102 µM] to 25.7% [at 102 µM].

First: Cc1cccc(C(=O)Nc2nnc(S(=O)(=O)N3CCCCCC3)s2)c1
Second: COc1cccc(C(=O)Nc2nnc(S(=O)(=O)N3CCCCC3)s2)c1
The “activity, negative = inhibition” value of the first is higher: -0.38% [at 102 µM] for the first, -15.3% [at 102 µM] for the second.

First: CC1CCN(S(=O)(=O)c2nnc(NC(=O)COc3ccccc3F)s2)CC1
Second: O=S(=O)(c1ccc(-c2ccno2)s1)N1CCCCC1
The “activity, negative = inhibition” value of the first is lower: -0.0742% [at 102 µM] for the first, 100% [at 102 µM] for the second.

First: Cc1cc(C)cc(NS(=O)(=O)c2ccc(-c3cc(C)no3)s2)c1
Second: COc1cccc(NS(=O)(=O)c2ccc(-c3coc(C)n3)cc2)c1
The “activity, negative = inhibition” value of the first is lower: -5.96% for the first, 6.33% for the second.

Going from `O=C(NC(c1ccccc1)c1ccccc1)N1CCN(CCO)CC1` to `CC(C)Oc1ccc(CNC(=O)C2CCN(c3nc4ccccc4n(C)c3=O)CC2)cc1`, the “activity, negative = inhibition” value rises from -4.95% to 0.276%.

First: COCCNC(=O)CSc1nc(-c2ccccc2)[nH]c1-c1ccc(C)cc1
Second: Cc1ccc(-c2nnc(SCc3ccccc3C)o2)cc1
The “activity, negative = inhibition” value of the first is lower: -23.6% for the first, 63.6% for the second.

Compared with `Fc1ccccc1Oc1ncnc2c1oc1ccccc12`, `Cc1noc2ncnc(NCc3ccccc3Cl)c12` is lower in “activity, negative = inhibition” value: 31% for the first, 1.98% for the second.

First: COc1ccc(-c2nc3sc(CCNS(=O)(=O)c4ccc(F)c(C)c4)c(C)n3n2)cc1
Second: COc1ccc(-c2nn3c(-c4ccc(OC)cc4)nnc3c3ccccc23)cc1
The “activity, negative = inhibition” value of the first is lower: 8.56% for the first, 16.8% for the second.

Going from `COc1ccccc1/C=C/C1=NC(=C\N(C)C)/C(=O)O1` to `CCN(CC)CCNC(=O)CN1N=C(c2ccc(OC)cc2)CCC1=O`, the “activity, negative = inhibition” value falls from 0.665% to -2.08%.

Going from `COc1ccc(-c2ccc3nnc(SCC(=O)Nc4ccc(NC(C)=O)cc4)n3n2)cc1` to `CCCN1CN=C(NS(=O)(=O)c2ccc(NC(C)=O)cc2)NC1`, the “activity, negative = inhibition” value falls from 3.85% to 0.281%.

Going from `CCN(CC)S(=O)(=O)c1ccc(C)c(NC(=O)COc2ccc(Br)cc2Cl)c1` to `CCc1ccc(CNC(=O)c2cc3c(=O)n(CC)c4ccccc4c3s2)cc1`, the “activity, negative = inhibition” value falls from 13.3% to -20.7%.

With `OCCN1CCN(C(=S)c2ccc(-c3ccccc3)cc2)CC1` the Potency was 22.4 µM (active).
In the case of `Nc1ncnc2c1c(I)cn2[C@@H]1C[C@H](N)[C@@H](O)[C@H]1O`, the Potency is reported as 6.7 µM (active).
With `CN(C)/C=C1\C=C(c2ccccc2)OC1=O` the Potency was 39.8 µM (active).
With `COCCCNC(=S)N(CCN(C)C)Cc1cc2cc3c(cc2[nH]c1=O)OCCO3` the Potency was 35.5 µM (active).
With `CNC(=S)Nc1ccc([N+](=O)[O-])cc1` the Potency was 56.2 µM (active).
For `O=C(COC(=O)Cn1[nH]c(=O)c2ccccc2c1=O)Nc1ncc(Cl)cc1Cl`, the Potency was 56.2 µM (active).
In the case of `CCN(CC)S(=O)(=O)c1nnc(NC(=O)COc2ccccc2Cl)s1`, the Potency is reported as 2.82 µM (active).
In the case of `O=C(Nc1nnc(S(=O)(=O)N2CCCCCC2)s1)c1cccc(Br)c1`, the Potency is reported as 8.91 µM (active).
With `O=C(Nc1nnc(S(=O)(=O)N2CCOCC2)s1)c1cccc(Br)c1` the Potency was “inactive”.
With `Cc1ccccc1OCC(=O)Nc1nnc(S(=O)(=O)N2CCCC2)s1` the Potency was 2.24 µM (active).

Going from `Cc1ccc(N=C2SCCCN2C(=O)c2cccc(N3C(=O)CCC3=O)c2)cc1Cl` to `Cc1cc(C)c(C)c(S(=O)(=O)N2CCN(C(=O)c3ccc4c(=O)n5c(nc4c3)CCC5)CC2)c1C`, the activity, negative = inhibition falls from 10.1% [at 0.501 µM] to -30.4% [at 0.501 µM].

First: CCCn1c(=O)c(C(=O)Nc2cc(C)ccn2)c(O)c2ccccc21
Second: O=C(COC(=O)Cn1[nH]c(=O)c2ccccc2c1=O)Nc1c(Cl)cccc1C(F)(F)F
The activity, negative = inhibition of the first is lower: -5.46% [at 0.501 µM] for the first, 2.11% [at 0.501 µM] for the second.

Going from `CCN(CC)S(=O)(=O)c1ccc2c(c1)nc(CN(C)C(=O)Nc1ccc(Cl)cc1)n2C` to `COc1ccc(Cl)cc1NC(=O)COc1ccc2c(c1)OCO2`, the activity, negative = inhibition rises from 1.45% [at 12.7 µM] to 6.56% [at 12.7 µM].
